According to article PMC6602471:

biological target: RUNX1 (Homo sapiens, UniProt Q01196 1-453); assay: custom PBM; custom protein-binding microarray; buffer, salt, pH and temperature not stated; high values mean tight binding; details: dsDNA, one strand shown
Sequence (Q01196 whole entry): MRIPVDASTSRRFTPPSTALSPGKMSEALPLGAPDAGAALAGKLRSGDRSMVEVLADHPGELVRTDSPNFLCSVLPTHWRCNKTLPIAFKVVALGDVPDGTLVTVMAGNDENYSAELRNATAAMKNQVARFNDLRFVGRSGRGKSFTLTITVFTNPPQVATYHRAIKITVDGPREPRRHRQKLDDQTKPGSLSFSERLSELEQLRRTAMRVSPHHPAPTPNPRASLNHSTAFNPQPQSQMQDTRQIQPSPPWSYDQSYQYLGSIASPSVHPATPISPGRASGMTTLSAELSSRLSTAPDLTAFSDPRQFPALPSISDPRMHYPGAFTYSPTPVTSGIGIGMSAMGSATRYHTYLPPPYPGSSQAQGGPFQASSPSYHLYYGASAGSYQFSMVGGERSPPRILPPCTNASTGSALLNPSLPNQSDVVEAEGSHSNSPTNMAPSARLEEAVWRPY

| Sequence | binding signal |
| --- | --- |
| GCATACGGCTGACGTCAGCTACATACGCACACATACACATACACACATACACATACGCAC | 10.9 log fluorescence intensity |
| CGCGCTCTCTGTGGTTGCGCACATACGCACACATACACATACACACATACACATACGCAC | 11.4 log fluorescence intensity |
| GCGCACATTTTCCGTAAATCATACACGCACACATACACATACACACATACACATACGCAC | 11.1 log fluorescence intensity |
| GCATACGGCTGACGGCAGCCACATACGCACACATACACATACACACATACACATACGCAC | 10.9 log fluorescence intensity |
| GCATACCGCTGACGTCAGCCACATACGCACACATACACATACACACATACACATACGCAC | 10.9 log fluorescence intensity |
| GCGCACATATCCCGTAAATCATACACGCACACATACACATACACACATACACATACGCAC | 10.9 log fluorescence intensity |
| CGCGCACTCTGTGGTCGCGCACATACGCACACATACACATACACACATACACATACGCAC | 11.3 log fluorescence intensity |
| GCGCACATTACCCGTAAATCATACACGCACACATACACATACACACATACACATACGCAC | 10.9 log fluorescence intensity |
| CGCGCACTCTGTGGTTGCCCACATACGCACACATACACATACACACATACACATACGCAC | 11.3 log fluorescence intensity |
| GCATACGGCTGACTTCAGCCACATACGCACACATACACATACACACATACACATACGCAC | 10.9 log fluorescence intensity |
| GCATACGGCTGACGTCAGCCACATACGCACACATACACATACACACATACACATACGCAC | 11 log fluorescence intensity |
| GCGCACATTTCCCGTCAATCATACACGCACACATACACATACACACATACACATACGCAC | 11 log fluorescence intensity |
| CGCGCACTCTGTGGTTACGCACATACGCACACATACACATACACACATACACATACGCAC | 11.7 log fluorescence intensity |
| GCGCACATTGCCCGTAAATCATACACGCACACATACACATACACACATACACATACGCAC | 10.9 log fluorescence intensity |
| CGCGCACTCTGTGGCTGCGCACATACGCACACATACACATACACACATACACATACGCAC | 10.9 log fluorescence intensity |
| GCATACGGCTGACGTAAGCCACATACGCACACATACACATACACACATACACATACGCAC | 11 log fluorescence intensity |
| GCATACGGCCGACGTCAGCCACATACGCACACATACACATACACACATACACATACGCAC | 11 log fluorescence intensity |

| Sequence | binding signal |
| --- | --- |
| CGCGCACTCTCTGGTTGCGCACATACGCACACATACACATACACACATACACATACGCAC | 10.9 log fluorescence intensity |
| CGCGCACTCTGTGGTGGCGCACATACGCACACATACACATACACACATACACATACGCAC | 11.1 log fluorescence intensity |
| GCGCACATTTGCCGTAAATCATACACGCACACATACACATACACACATACACATACGCAC | 10.9 log fluorescence intensity |
| GCATACGGCTGGCGTCAGCCACATACGCACACATACACATACACACATACACATACGCAC | 11 log fluorescence intensity |
| CGCGCACTCTGTGGATGCGCACATACGCACACATACACATACACACATACACATACGCAC | 10.9 log fluorescence intensity |
| GCATACGGCTGACGTCAGTCACATACGCACACATACACATACACACATACACATACGCAC | 10.9 log fluorescence intensity |
| GCGCACATTTCCCGTATATCATACACGCACACATACACATACACACATACACATACGCAC | 11 log fluorescence intensity |
| CGCGCACCCTGTGGTTGCGCACATACGCACACATACACATACACACATACACATACGCAC | 11.4 log fluorescence intensity |
| GCATACGGCTGACATCAGCCACATACGCACACATACACATACACACATACACATACGCAC | 10.9 log fluorescence intensity |
| CGCGCACTCTGTGCTTGCGCACATACGCACACATACACATACACACATACACATACGCAC | 10.9 log fluorescence intensity |
| CGCGCACTCTGTGGTTGCGCACATACGCACACATACACATACACACATACACATACGCAC | 11.7 log fluorescence intensity |
| GCATACGGCTGACGTCATCCACATACGCACACATACACATACACACATACACATACGCAC | 10.9 log fluorescence intensity |
| CGCGCAATCTGTGGTTGCGCACATACGCACACATACACATACACACATACACATACGCAC | 11.1 log fluorescence intensity |
| GCGCACATTTCCCCTAAATCATACACGCACACATACACATACACACATACACATACGCAC | 10.9 log fluorescence intensity |
| GCATACGGCTGACGTCAGCAACATACGCACACATACACATACACACATACACATACGCAC | 10.9 log fluorescence intensity |
| GCGCACATTTCCTGTAAATCATACACGCACACATACACATACACACATACACATACGCAC | 10.9 log fluorescence intensity |
